Laboratory results reported in the supplement of paper PMC8728848.
Shown is part of a subset that was picked to be rich in the strongest signals.

Tests used:
Test in all cases: glycan array binding signal (z-score within array); higher = stronger binding
Conditions in all cases: glycan notation: IUPAC condensed, linker removed
GalNAc(b1-4)Gal(b1-4)Glc = biological target: GalNAc(b1-4)Gal(b1-4)Glc
Method in brief: (§1)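 The binding signal is a Z-score computed within each array. Data were drawn from 3228 arrays in the Consortium for Functional Glycomics database, restricted to those with a known protein sequence. Scores were averaged over arrays of the same protein sequence at different concentrations or buffers, and over linkers, and negative values can be taken as non-binding.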

GalNAc(b1-4)GlcNAc = biological target: GalNAc(b1-4)GlcNAc
Method in brief: as §1

[1] = biological target: Glc(a1-6)Glc(a1-6)Glc(a1-6)Glc
Method in brief: as §1

[2] = biological target: GlcNAc(b1-2)Gal(b1-3)GalNAc
Method in brief: as §1

[3] = biological target: GlcNAc(b1-3)Gal(b1-4)GlcNAc(b1-3)Gal(b1-4)GlcNAc(b1-3)Gal(b1-4)GlcNAc(b1-2)Man(a1-3)[GlcNAc(b1-3)Gal(b1-4)GlcNAc(b1-3)Gal(b1-4)GlcNAc(b1-3)Gal(b1-4)GlcNAc(b1-2)Man(a1-6)]Man(b1-4)GlcNAc(b1-4)[Fuc(a1-6)]GlcNAc
Method in brief: as §1

[4] = biological target: GlcNAc(b1-3)Gal(b1-4)GlcNAc(b1-3)Gal(b1-4)GlcNAc(b1-3)Gal(b1-4)GlcNAc(b1-2)[GlcNAc(b1-3)Gal(b1-4)GlcNAc(b1-3)Gal(b1-4)GlcNAc(b1-3)Gal(b1-4)GlcNAc(b1-6)]Man(a1-6)[GlcNAc(b1-3)Gal(b1-4)GlcNAc(b1-3)Gal(b1-4)GlcNAc(b1-3)Gal(b1-4)GlcNAc(b1-2)Man(a1-3)]Man(b1-4)GlcNAc(b1-4)[Fuc(a1-6)]GlcNAc
Method in brief: as §1

[5] = biological target: GlcNAc(b1-3)Gal(b1-4)GlcNAc(b1-3)Gal(b1-4)GlcNAc(b1-3)Gal(b1-4)GlcNAc(b1-3)Gal(b1-4)GlcNAc(b1-2)[GlcNAc(b1-3)Gal(b1-4)GlcNAc(b1-3)Gal(b1-4)GlcNAc(b1-3)Gal(b1-4)GlcNAc(b1-3)Gal(b1-4)GlcNAc(b1-6)]Man(a1-6)[GlcNAc(b1-3)Gal(b1-4)GlcNAc(b1-3)Gal(b1-4)GlcNAc(b1-3)Gal(b1-4)GlcNAc(b1-3)Gal(b1-4)GlcNAc(b1-2)Man(a1-3)]Man(b1-4)GlcNAc(b1-4)[Fuc(a1-6)]GlcNAc
Method in brief: as §1

GlcNAc(b1-3)GalNAc = biological target: GlcNAc(b1-3)GalNAc
Method in brief: as §1

GlcNAc(b1-3)Man = biological target: GlcNAc(b1-3)Man
Method in brief: as §1

[6] = biological target: GlcNAc(b1-3)[GlcNAc(b1-6)]GalNAc
Method in brief: as §1

[7] = biological target: GlcNAc(b1-4)GlcNAc(b1-4)GlcNAc(b1-4)GlcNAc(b1-4)GlcNAc(b1-4)GlcNAc
Method in brief: as §1

Kdn(a2-3)Gal(b1-3)GlcNAc = biological target: Kdn(a2-3)Gal(b1-3)GlcNAc
Method in brief: as §1

Man(a1-2)Man(a1-3)Man = biological target: Man(a1-2)Man(a1-3)Man
Method in brief: as §1

[8] = biological target: Neu5Ac(a2-3)Gal(b1-4)GlcNAc(b1-2)Man(a1-3)[Neu5Ac(a2-3)Gal(b1-4)GlcNAc(b1-2)Man(a1-6)]Man(b1-4)GlcNAc(b1-4)GlcNAc
Method in brief: as §1

[9] = biological target: Neu5Ac(a2-3)Gal(b1-4)GlcNAc(b1-3)Gal(b1-3)GlcNAc
Method in brief: as §1

[10] = biological target: Neu5Ac(a2-3)Gal(b1-4)GlcNAc(b1-3)Gal(b1-4)GlcNAc
Method in brief: as §1

[11] = biological target: Neu5Ac(a2-3)Gal(b1-4)GlcNAc(b1-3)GalNAc
Method in brief: as §1

[12] = biological target: Neu5Ac(a2-3)Gal(b1-4)[Fuc(a1-3)]GlcNAc(b1-6)[Gal(b1-3)]GalNAc
Method in brief: as §1

[13] = biological target: Neu5Ac(a2-3)[GalNAc(b1-4)]Gal(b1-4)GlcNAc(b1-3)GalNAc
Method in brief: as §1

[14] = biological target: Neu5Ac(a2-6)Gal(b1-3)GlcNAc(b1-3)[Gal(b1-4)GlcNAc(b1-6)]Gal(b1-4)Glc
Method in brief: as §1

[15] = biological target: Neu5Ac(a2-6)Gal(b1-4)GlcNAc(b1-3)Gal(b1-4)GlcNAc(b1-3)Gal(b1-4)GlcNAc
Method in brief: as §1

[16] = biological target: Neu5Ac(a2-6)Gal(b1-4)GlcNAc(b1-3)Gal(b1-4)GlcNAc(b1-3)Gal(b1-4)GlcNAc(b1-2)Man(a1-3)[Neu5Ac(a2-6)Gal(b1-4)GlcNAc(b1-3)Gal(b1-4)GlcNAc(b1-3)Gal(b1-4)GlcNAc(b1-2)Man(a1-6)]GalNAc
Method in brief: as §1

[17] = biological target: Neu5Ac(a2-6)Gal(b1-4)GlcNAc(b1-3)Gal(b1-4)GlcNAc(b1-3)[Neu5Ac(a2-6)Gal(b1-4)GlcNAc(b1-3)Gal(b1-4)GlcNAc(b1-6)]GalNAc
Method in brief: as §1

[18] = biological target: Neu5Ac(a2-6)Gal(b1-4)GlcNAc(b1-6)[Gal(b1-3)GlcNAc(b1-3)]Gal(b1-4)Glc
Method in brief: as §1

[19] = biological target: Neu5Ac(a2-6)GalNAc(b1-4)GlcNAc
Method in brief: as §1

[20] = biological target: Neu5Ac(a2-8)Neu5Ac(a2-3)Gal(b1-4)GlcNAc
Method in brief: as §1

[21] = biological target: Neu5Ac(a2-8)Neu5Ac(a2-8)Neu5Ac
Method in brief: as §1

[22] = biological target: Neu5Gc(a2-3)Gal(b1-4)GlcNAc(b1-3)Gal(b1-4)GlcNAc(b1-2)Man(a1-3)[Neu5Gc(a2-3)Gal(b1-4)GlcNAc(b1-3)Gal(b1-4)GlcNAc(b1-2)Man(a1-6)]Man(b1-4)GlcNAc(b1-4)GlcNAc
Method in brief: as §1

B1: PkBDPgamma (Plasmodium knowlesi) (protein)
chain: SAINQIFLQNNVMDKCNDKRKRGERDWDCPTEKDVCIPDRRYQLCMMEITNLVDTDTHFHSDIIFRKSYSRRRLIYDVGGRGDLLLKKYNNVYSEDLCKDIKWSLQDFGDIIMGTDMEGIGYSLVVQNNLRSIFGTGTSAELDRKKWWNDHKKDIWKAMILSVKEKNRYSAWNCKEDVQIKVEPQIYRWIREWGRDYMSEFREQRRKLNEKCEDKLYYSTMLICTLPPCNNACKSYDEWITGKKKQWDVLSTKFSSVKKAQKIETENIARAYDILKQELNGFNEVTFENEINKRDKLYNYFCVCIVQEARKNTQENVKNVGSGVESKAPSSNPINEAVKSSSGEGKVQEDSAHRSVNEGEGKSSTNEADPGSQPGAAASGGGSGGGTGGGVDLAPQMLRELQETNAALQDVRELLRQQVKEITFLKNTVMECDACGGPLDRNLPPLAPLGPTGGWSHPQFEK
- glycan array binding signal (z-score) (GalNAc(b1-4)Gal(b1-4)Glc): -0.243
- glycan array binding signal (z-score) (GalNAc(b1-4)GlcNAc): -0.002
- glycan array binding signal (z-score) [1]: 0.897
- glycan array binding signal (z-score) [2]: -0.401
- glycan array binding signal (z-score) [3]: 0.128
- glycan array binding signal (z-score) [4]: -0.196
- glycan array binding signal (z-score) [5]: 2.27
- glycan array binding signal (z-score) (GlcNAc(b1-3)GalNAc): -0.356
- glycan array binding signal (z-score) (GlcNAc(b1-3)Man): -0.084
- glycan array binding signal (z-score) [6]: -0.331
- glycan array binding signal (z-score) [7]: -0.371
- glycan array binding signal (z-score) (Kdn(a2-3)Gal(b1-3)GlcNAc): -0.196
- glycan array binding signal (z-score) (Man(a1-2)Man(a1-3)Man): -0.276
- glycan array binding signal (z-score) [8]: 0.46
- glycan array binding signal (z-score) [9]: -0.241
- glycan array binding signal (z-score) [10]: 0.522
- glycan array binding signal (z-score) [11]: -0.073
- glycan array binding signal (z-score) [12]: 0.362
- glycan array binding signal (z-score) [13]: -0.323
- glycan array binding signal (z-score) [14]: -0.324
- glycan array binding signal (z-score) [15]: 0.015
- glycan array binding signal (z-score) [16]: 0.405
- glycan array binding signal (z-score) [17]: 0.922
- glycan array binding signal (z-score) [18]: 1.24
- glycan array binding signal (z-score) [19]: -0.045
- glycan array binding signal (z-score) [20]: 0.25
- glycan array binding signal (z-score) [21]: -0.324
- glycan array binding signal (z-score) [22]: 20.7
